Compound activity from PubChem BioAssay.
A selection: hits, their analogues and other compounds. The true share with any hit is near 0.45%.
EPAC2 antag – antagonists of human EPAC2. EPAC2 GEF exchange of Rap1B-BODIPY-GDP, fluorescence. hit rate 0.18% among 360,000. Q8WZA2. Potency, µM (series often up to 114 µM), for inactives: at the highest dose activity, negative = inhibition, usual class: inhibitors. AID 720708; also: % is scaled to controls: 0 for no effect and ±100 for the full control effect; nearly all actives have a fitted effect of over 45% in size
USP2a inh – USP2a (human) protease inhibition | O75604 | USP2 core, Ub-CHOP2 coupled fluorogenic reporter, 485/531 | Potency, µM (doses to about 38.3 µM), inactives show top-dose activity change, negative = inhibition, usual class: inhibitors | hit rate 0.01% among 330,000;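 also: plate controls were DMSO wells for no effect and full inhibition by NEM control for full effect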
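Cell-free coupled assay: 10nM USP2 core preincubated 30min RT with compound in Tris-HCl pH 8.0/CaCl2/CHAPS buffer, then 25nM Ub-CHOP2 and 25nM reporter substrate; fluorescence (Ex 485/Em 531) read after 60min RT, normalized to NEM inhibition, concentration-response curves fitted.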
EPAC1 agonist – agonists of human EPAC1. EPAC1 agonist qHTS, biochemical assay; response scale: 100% = response to 6.5 mM cAMP. Potency, µM (titrated, usually from 154 µM), without a hit: top-dose activation, usual class: activators. O95398. hit rate 0.073% among 360,000. AID 720707; also: nearly all actives have a fitted effect of over 60% in size
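Compounds were pinned as a concentration titration into mixtures of EPAC1 (100 nM), BODIPY-GDP-loaded Rap1B (250 nM) and GDP (50 uM). After 5 min at room temperature, fluorescence was followed for 30 min; activity was scaled to 6.5 mM cAMP.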
EPAC1 antag – EPAC1 (human) antagonism; EPAC1 GEF assay, Rap1b-BODIPY-GDP exchange fluorescence; Potency, µM (highest dose often 115 µM), for inactives: at the top dose activity change, negative = inhibition, actives largely listed as inhibitors; hit rate 0.14% among 360,000; AID 720709;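 also: plate controls were vehicle for no effect and positive control for full effect; nearly all actives have a fitted effect of over 50% in size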
USP1-UAF1 inh – blocks the human USP1/UAF1 deubiquitinase complex; recombinant USP1/UAF1, Ub-Rhodamine cleavage fluorescence; Potency, µM (titrated, usually from 57.1 µM), for inactives: at the highest dose activity change, negative = inhibition, usual class: inhibitors; hit rate 0.23% among 390,000; also: % is scaled to controls: 0 for no effect and ±100 for the full control effect; nearly all actives have a fitted effect of over 60% in size
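Step one: compound is pinned into 1nM USP1/UAF1 in HEPES pH 7.8 buffer with TCEP. Step two: 15 min room-temperature incubation. Step three: Ub-Rho (150nM final) starts cleavage, tracked by fluorescence over six one-minute reads.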
EPAC2 agonist – EPAC2 (human) agonism; Q8WZA2; EPAC2 activation, biochemical qHTS; response scale: 100% = 6.5 mM cAMP response; Potency, µM (top dose mostly 154 µM), inactives show top-dose activation, actives largely listed as activators; hit rate 0.079% among 360,000; AID 720711; also: nearly all actives have a fitted effect of over 50% in size
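Exchange assay: 100 nM EPAC2 with 250 nM Rap1B-BODIPY-GDP and 50 uM GDP. Fluorescence (ex 480/em 540 nm) read every 5 min for 30 min at room temperature. Data normalized to 6.5 mM cAMP as agonist control.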
* = called active by the depositor; i = inactive; ? = inconclusive; / = not tested or not shown. Calls follow the shape of the dose curve; as a rule, active = well fitted curve in the direction sought with a large enough effect; inconclusive = small, poorly fitted or top-dose-only effect, or another doubt; inactive = no such curve, though single readings can be large; an effect the other way counts as inactive or inconclusive. Potency is read from the fitted curve at half-maximal effect.

SMILES	EPAC2 antag	USP2a inh	EPAC1 agonist	EPAC1 antag	USP1-UAF1 inh	EPAC2 agonist
COc1cc(/C=C(\C#N)C(=O)c2ccc(O)c(O)c2)cc(I)c1O	?	-7.7%	-4.4%	?	25.1µM*	12.5%
Cc1ccc(C2CC(c3cccs3)=NN2C(=O)c2ccco2)o1 (stereo not drawn)	28.2µM*	6.7%	12.2%	-13.4%	-23.9%	9.7%
CCN1CCc2c(sc(NC(=O)CSc3ccccc3)c2-c2nc3ccccc3s2)C1	/	/	/	/	i	/
O=C1/C(=C/C=C/c2ccccc2)Oc2c1ccc(O)c2CN1CCN(CCO)CC1	35.2%	?	?	31.0%	?	?
O=C1/C(=C\c2ccc(Br)cc2)SC(=S)N1NS(=O)(=O)c1ccccc1	17.8µM*	-0.2%	-5.0%	?	-26.1%	-11.6%
Cc1ccc(OCCSc2nc3ccc(NC(=O)c4ccc5c(c4)OCO5)cc3s2)cc1	/	/	/	/	-8.7%	/
COc1ccc(NC(C)=O)cc1S(=O)(=O)Nc1ccc(OCc2ccccc2)cc1	-14.1%	-6.7%	14.2%	-13.7%	-12.5%	12.4%
COc1ccc(N=Nc2nc3cc(Br)c(Br)cc3n2C)c(OC)c1	4.3%	?	112µM*	172.3%	-14.0%	-9.9%
Cc1ccc(C(NC(=O)C(C)C)c2cc([N+](=O)[O-])c3cccnc3c2O)cc1 (stereo not drawn)	-0.4%	15.9%	-5.8%	50.1µM*	?	-9.9%
CCCCN1C(=O)C2Cc3c([nH]c4ccccc34)CN2C1=S (stereo not drawn)	-4.2%	0.3%	8.7%	-23.0%	25.1µM*	-12.0%
COc1ccc(C2=CCCCCC2)cc1OC	?	/	-1.8%	-4.0%	-13.5%	4.9%
Cc1cc(C)c(S(=O)(=O)/N=C2/C=C(Sc3ncn[nH]3)C(=O)c3ccccc32)cc1C	?	-0.1%	11.1%	44.7µM*	1.26µM*	16.3%
O=C(c1ccc2c(c1)OCO2)[C@@H]1[C@@H]2C(=O)N(C3CCCCC3)C(=O)[C@@H]2C2c3ccccc3C=CN21 (stereo partly drawn)	9.7%	-11.2%	12.4%	12.2%	?	4.0%
Cc1cn2c(=O)c(S(=O)(=O)NCCc3ccccc3)c(C)nc2s1	/	/	/	/	-11.4%	/
Cc1ccccc1NC1=C/C(=N\S(=O)(=O)c2ccc(C(=O)O)cc2)c2ccccc2C1=O	50.1µM*	-2.7%	1.1%	39.8µM*	1.26µM*	16.8%
Oc1[nH]c2ccccc2c1N=Nc1ccc(F)cc1	102.3%	?	-228.8%	93.2%	?	-208.0%
COc1ccc2cc(C(=O)N/N=C/c3sc4ccccc4c3O)ccc2c1	-10.6%	18.5%	8.4%	35.4%	28.2µM*	-38.7%
CCCCn1c(N)c(N(CC(C)C)C(=O)C2CCN(S(=O)(=O)c3ccc(C)c(C)c3)CC2)c(=O)[nH]c1=O	28.8%	0.5%	-10.9%	50.1µM*	-4.8%	-6.6%
CCC1(c2ccccc2)NC(=O)N(CC(=O)Nc2ccc(OC)nc2)C1=O (stereo not drawn)	43.6%	?	100µM*	112.7%	?	?
Cc1ccc2oc(=O)c(/C=C(\O)C(C)(C)C)nc2c1	18.1%	-0.2%	-11.4%	-2.0%	-20.5%	14.1%
COc1cc(/C=C/C(=O)c2ccc3c(c2)OCCO3)cc(Br)c1OCC(=O)N(C)C	-2.5%	1.1%	15.0%	79.4µM*	-13.9%	4.2%
COC(=O)CCC(=O)OC1(C)C(=O)C2=CN(C3CCCC3)C(c3ccc(OC)cc3)=CC2=C(Br)C1=O (stereo not drawn)	-20.4%	13.2%	-13.2%	2.4%	25.1µM*	9.6%
CC(=O)Nc1ccc(NC2=C/C(=N/S(=O)(=O)c3cccs3)c3ccccc3C2=O)cc1	-3.4%	-0.2%	9.7%	-2.2%	15.8µM*	14.4%
CSc1ccc(CCNC(=O)Cn2nc(C)n3c(cc4sccc43)c2=O)cc1	/	/	/	/	-22.8%	/
O=C(NCc1ccc(F)cc1)c1cccc(N2CCCS2(=O)=O)c1	/	/	/	/	-24.3%	/
SMILES	EPAC2 antag	USP2a inh	EPAC1 agonist	EPAC1 antag	USP1-UAF1 inh	EPAC2 agonist
O=C1S/C(=C\C=C\c2ccco2)C(=O)N1c1ccccc1	-3.2%	-3.1%	-10.5%	89.1µM*	0.6%	8.3%
CC(=O)Nc1ccccc1OCc1cc(=O)n2c(C)csc2n1	/	/	/	/	-29.7%	/
Cc1ccc(S(=O)(=O)N2[C@H](c3cccc(Cl)c3)CC(=O)[C@@H]3CN(S(=O)(=O)c4ccccc4C)[C@H](c4ccc(Cl)cc4)C[C@@H]32)cc1	4.9%	/	-5.9%	10.4%	-11.5%	5.8%
COc1cc(-c2cc(C(=O)Nc3c(Cl)cc(Cl)cc3Cl)c3ccccc3n2)cc(OC)c1OC	4.0%	-0.2%	-7.7%	-1.5%	-17.5%	-0.7%
CCN1CCN(Cc2c(O)ccc3c2O/C(=C\C=C\c2ccccc2)C3=O)CC1	55.5%	?	100µM*	46.6%	?	?
COc1ccc(Br)c(Cn2c(C)c(C(=O)NCCC#N)sc2=O)c1	-2.3%	/	2.5%	-14.1%	/	7.8%
Clc1ccc(-c2cc3ccccc3nc2N2CCCC2)cc1	6.1%	2.3%	17.4%	-3.4%	-16.0%	8.4%
COc1ccccc1NS(=O)(=O)c1ccc(OC)c(OC)c1	4.2%	-3.2%	0.0%	-8.4%	-12.5%	1.4%
CC1CN(C(=O)N2CCC(C(=O)NCCCc3ccccc3)CC2)c2ccccc2O1 (stereo not drawn)	/	/	/	/	-21.5%	/
COc1ccc(Cl)cc1-c1cc(C(=O)Nc2ccc(C(C)(C)C)cc2)[nH]n1	6.3%	/	-9.4%	-12.4%	/	8.2%
COc1cc2ccccc2cc1C(=O)NC(=S)Nc1cccc(C(=O)O)c1	13.1%	1.9%	?	44.7µM*	-25.0%	10.2%
O=C(CSc1cccc2cccnc12)N/N=C/c1cccc(O)c1	-7.5%	1.2%	5.6%	-16.5%	3.7%	4.5%
COc1ccc(Nc2ncnc3c2nc2n3CCCCC2)cc1	/	/	/	/	-25.1%	/
COc1ccc(/C=N/NC(=O)c2[nH]c3ccc(Br)cc3c2-c2ccccc2)cc1	2.7%	3.2%	6.3%	-8.2%	-12.4%	4.4%
Cc1ccc(S(=O)(=O)N2C[C@H]3C(=O)C[C@@H](c4cccs4)N(S(=O)(=O)c4ccc(C)cc4)[C@H]3C[C@H]2c2ccccc2)cc1	7.5%	/	10.8%	-11.2%	/	5.7%
C=CC(C)N1C(=O)S/C(=C\c2ccc(N3CCOCC3)cc2C)C1=O (stereo not drawn)	-1.1%	5.1%	-38.4%	35.5µM*	-13.7%	1.3%
CCOC(=O)c1c(NC(C)=O)c2c3c(sc2n1Cc1ccc(Cl)cc1)CCCC3	/	/	/	/	2.4%	/
O=C(OCCN1C(=O)c2cccc3c(N4CCOCC4)ccc(c23)C1=O)c1cccc(Cl)c1	169.8%	10.0%	25.1µM*	65.1%	?	-44.4%
O=C(CCS(=O)(=O)c1nc(-c2cccs2)cc(C(F)(F)F)n1)Nc1ccc(OC(F)(F)F)cc1	/	/	/	/	14.1µM*	/
N#C/C(=C\c1ccc(-c2ccc(C(=O)O)cc2)o1)c1nc2ccccc2[nH]1	1.1%	7.0%	23.1%	34.8%	28.2µM*	?
O=C1c2cccc3cc([N+](=O)[O-])cc(c23)C(=O)N1/N=C/c1ccc(O)cc1O	-2.2%	0.0%	4.7%	79.4µM*	-14.1%	-0.1%
